17 compounds from paper PMC5540273 (PLoS ONE, 2017) can be followed below.

Several values for one entry are separate records, joined by “and”; a condition that tells them apart may be missing. Identical values can stand only once. Like-named read-outs stand apart in the source and are kept apart here.

Assay [1] concerns T1, PFTK1.
T1 construct: gene CDK14
As to conditions: concentration: 1 μM, replicates: in singlicate, n = 1.

Assay [2] relates to PHKG1. As to conditions: concentration: 1 μM, replicates: in singlicate, n = 1.
Assay [3] deals with PHKG2. The following applies: concentration: 1 μM, replicates: in singlicate; n = 1.
The subject of assay [4] is PIK3C2B. As to conditions: concentration: 1 μM, replicates: in singlicate; n = 1.
Assay [5] deals with PIK3C2G. As to conditions: concentration: 1 μM, replicates: in singlicate; n = 1.
The test system of assay [6] is PIK3CA. The following applies: concentration: 1 μM, replicates: in singlicate, n = 1.
The subject of assay [7] is PIK3CB. As to conditions: concentration: 1 μM, replicates: in singlicate, n = 1.
Assay [8] deals with PIK3CD. As to conditions: concentration: 1 μM, replicates: in singlicate; n = 1.
Assay [9] deals with PIK3CG. As to conditions: concentration: 1 μM, replicates: in singlicate, n = 1.
For assay [10], the system named is T2, PIK4CB.
T2 construct: gene PI4KB
The following applies: concentration: 1 μM, replicates: in singlicate, n = 1.
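Further: KINOMEscan kinase panel screen.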

For `Cl.Cl.Cl.Fc1ccc(-c2ncn(C3CCNCC3)c2-c2ccnc(Nc3ccccc3)n2)cc1` [SB-238039], the “%Inh” value in assay [1] (1 µM) is 16% and 0%; in assay [2] (1 µM), 4% and 0%; in [3], 0%; in assay [4], 0%; in assay [5], 0%; in [6] (1 µM), 6% and 0%. In addition, the “%Inh” value in assay [7] (1 µM) was 0% and 13%; in assay [8] it was 0%; in assay [9] (1 µM), 0% and 26%; in [10] (1 µM), 7% and 34%.
For the compound `Fc1ccc(-c2ncn(CCCN3CCOCC3)c2-c2ccccn2)cc1` [SB-211742], the “%Inh” value in [1] was found to be 0%; in assay [2], 50%; in assay [3], 0%; in assay [4] it was 0%; in assay [5] it was 0%; in assay [6], 0%. Also, the “%Inh” value in assay [7], in assay [8], in assay [9] and in [10] was 0% in each case.
Consider `CCc1nc(-c2cccc(C)c2)c(-c2ccnc(NCc3ccccc3)c2)s1`, for which the “%Inh” value is on record as 1% in assay [1]; 0% in assay [2]; 22% in assay [3]; 0% in [4]; 18% in assay [5]; 0% in [6]. Moreover, the “%Inh” value turned out to be 16% in assay [7], 0% in assay [8], 0% in assay [9] and 0% in [10].
Turning to `NS(=O)(=O)c1cccc(-c2ccc3nccc(-c4cccc(S(N)(=O)=O)c4)c3c2)c1` [GW867253], the “%Inh” value in [1] stood at 0%; in assay [2] it was 0%; in [3], 5%; in assay [4] it was 58%; in assay [5] it was 52%; in assay [6], 38%. Further, the “%Inh” value in assay [7] turned out to be 24%; in [8], 39%; in assay [9], 88%; in [10] it was 99.1%.
Take `Nc1nccc(-c2c(-c3ccc(F)cc3)ncn2C2CCN(CC(F)(F)F)CC2)n1` [SB-236560]: the “%Inh” value in assay [1] is 0%; in assay [2], 0%; in assay [3], 0%; in [4], 5%; in assay [5], 53%; in assay [6], 0%. For the same compound, the “%Inh” value in assay [7] worked out at 18%; in assay [8], 0%; in [9], 66%; in assay [10] it was 46%.
Take `CC(C)(C)n1cnc2c(N)ncnc21` [SKF-97359]: the “%Inh” value in assay [1] was 0%; in assay [2], 14%; in [3], 24%; in assay [4], 0%; in assay [5], 0%; in assay [6] it was 0%. Further, the “%Inh” value in assay [7] is reported as 0%; in assay [8], 0%; in [9] it was 0%; in [10] it was 25%.
Consider `COc1ccc(Nc2nccc(N3CCC(NC(=O)Nc4cc(C)ccc4C)C3)n2)cc1` (centres unmarked) [GSK1379741], for which the “%Inh” value in assay [1] is 2%; in assay [2] it was 0%; in assay [3] it was 0%; in [4], 0%; in assay [5], 0%; in assay [6], 0%. The “%Inh” value in assay [7] came out at 0%; in [8], 0%; in [9] it was 0%; in assay [10], 23%.
With `COc1cc2c(cc1OCCN1CCN(C)CC1)ncc1c3ccc(C#N)cc3[nH]c21`, the “%Inh” value came out at 18% in assay [1]; 98.2% in assay [2]; 99.8% in assay [3]; 0% in [4]; 25% in assay [5]; 0% in assay [6]. Moreover, the “%Inh” value in assay [7], in assay [8], in [9] and in assay [10] was 0% in each case.
As to `Cc1ccc(NC(=O)c2ccnc(N3CCN(C)CC3)c2)cc1-c1ccc(C(=O)NCC2CC2)cc1` [GW775604], the “%Inh” value in assay [1], in assay [2], in [3], in assay [4], in assay [5] and in [6] was 0% throughout. In addition, the “%Inh” value in assay [7], in assay [8], in assay [9] and in assay [10] was 0% each time.
For `CCCCCc1nc2c(N)ncnc2n1CCCCC` [SKF-97255], the “%Inh” value in assay [1] amounted to 2%; in assay [2] it was 9%; in [3] it was 0%; in assay [4], 0%; in [5] it was 0%; in assay [6], 14%. The “%Inh” value in assay [7] came to 0%; in assay [8] it was 0%; in assay [9], 15%; in [10] it was 1%.
Consider `CN1c2ccc(NCc3ccc(F)cc3)cc2-c2c(cnn2C)S1(=O)=O`, for which the “%Inh” value in assay [1], in assay [2], in [3], in assay [4], in assay [5] and in assay [6] was 0% in each case. Also, the “%Inh” value in [7], in assay [8], in assay [9] and in assay [10] was 0% in each case.
Turning to `COc1cc2c(cc1OC[C@@H](O)CO)ncc1c3ccc(C#N)cc3[nH]c21`, the “%Inh” value was found to be 0% in assay [1]; 95.5% in assay [2]; 99.2% in [3]; 0% in assay [4]; 0% in assay [5]; 18% in assay [6]. Besides, the “%Inh” value in [7] is given as 0%; in [8], 2%; in [9] it was 9%; in assay [10], 0%.
Regarding `COc1ccc(COc2cc(-n3cnc4ccccc43)sc2C(N)=O)cc1` [GSK1024304], the “%Inh” value in [1], in assay [2], in assay [3], in [4], in [5] and in assay [6] was 0% throughout. Also, the “%Inh” value in assay [7] came to 100%; in assay [8], 0%; in [9] it was 0%; in [10] it was 0%.
As for `CN(C(=O)c1ccc(-c2cc(-c3c[nH]nc3-c3ccccn3)ccn2)cc1)C1CCOCC1` [GW810083], the “%Inh” value in assay [1] was found to be 0%; in assay [2] it was 1%; in assay [3], 12%; in assay [4], 0%; in [5] it was 10%; in [6], 0%. Also, the “%Inh” value is reported as 0% in [7], 1% in assay [8], 32% in [9] and 40% in assay [10].
`Cc1ccc(C(=O)NCC(N)=O)cc1-n1c(C)cc(OCc2ccc(F)cc2F)c(Br)c1=O`: the “%Inh” value in [1] is listed as 26%; in [2], 9%; in assay [3] it was 1%; in [4], 0%; in [5] it was 51%; in [6], 0%. Moreover, the “%Inh” value in [7] stood at 0%; in assay [8], 30%; in [9], 0%; in assay [10], 0%.
`c1ccc(-c2cc(-c3c[nH]nc3-c3ccccn3)ccn2)cc1` [GW576604]: the “%Inh” value in assay [1] is 39%; in assay [2] it was 0%; in assay [3] it was 0%; in [4], 0%; in [5], 0%; in [6] it was 0%. In addition, the “%Inh” value in [7], in assay [8], in assay [9] and in assay [10] was 0% throughout.
As for `COc1cc2ncn(-c3cc(OCc4sccc4Cl)c(C(N)=O)s3)c2cc1OC` [GSK448459], the “%Inh” value in assay [1] is 12%; in assay [2], 0%; in assay [3], 0%; in assay [4] it was 15%; in assay [5] it was 0%; in assay [6], 0%. Also, the “%Inh” value in assay [7] amounted to 0%; in assay [8], 30%; in assay [9], 35%; in assay [10] it was 0%.
